Source: PubChem BioAssay AID1649 (The Scripps Research Institute Molecular Screening Center, 2009)
Some of the results follow. Unmarked numbers belong to inactive results. No stated cut-off is given here; in the data, active means activation above about 33%; inactive means the rest.

Assay: NPY-Y2 potentiators or agonists, counter-screen for NPY-Y1 potentiator project, cell-based, fluorescence (AID 1649)
Conditions: HEK293-CNG cells, membrane-potential fluorescence (FLIPR), 1536-well; at 3.6 µM; active compounds read high

Compound | activation
CSC1=NP(=S)(SC)N(C)c2nc3n(c21)CCC3 (configuration not stated) | 3.63%
Cc1nn(Cc2ccccc2Cl)c(Cl)c1C(=O)OC(C(=O)NC(N)=O)C(C)C (configuration not stated) | 23.6%
